Read-out in assay [1]: Monokine induced gamma interferon (MIG), CXCL9 (gene 4283)
Nature of the assay: BSK_SAg_MIG: BioMAP Diversity Plus: SAg Assay for Monokine induced gamma interferon (MIG) Biomarker Activity (AID 2283092). To be noted: primary human HUVEC with PBMC; actives raise or lower the signal. The method, boiled down:
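ELISA readout of MIG/CXCL9; primary human umbilical vein endothelial cells co-cultured with peripheral blood mononuclear cells; 24 h post-dose; gain/loss fit vs DMSO baseline.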

Assay [2] in a line: BSK_SAg_PBMCCytotoxicity: PBMC Cytotoxicity Assessment in the BioMAP Diversity Plus: SAg Assay (AID 2283093).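 Further: PBMC viability measured as Alamar Blue reduction fluorescence at 546/580 nm; fitted both ways against DMSO so a hit may be loss or gain of signal.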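 On AC50: PBMC superantigen activated with SEB plus TSST-1 one hour after compound addition.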 The conditions noted are these: primary human HUVEC with PBMC. The method in brief:
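Human umbilical vein endothelial cells co-cultured with PBMC; PBMC (75,000/well) pre-treated with compound 1 h, then activated with SEB and TSST-1 (20 ng/mL final each) for 90 h. Alamar Blue added 6 h, fluorescence 546/580 nm; bidirectional fit versus DMSO.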

Read-out in assay [3]: Interleukin-8 (IL8), CXCL8 (gene 3576)
Nature of the assay: BSK_SAg_IL8: BioMAP Diversity Plus: SAg Assay for Interleukin-8 (IL8) Biomarker Activity (AID 2283094). To be noted: primary human HUVEC with PBMC; actives raise or lower the signal. The method, boiled down:
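ELISA read-out of IL-8 in a primary human vascular co-culture (umbilical vein endothelium plus PBMC), taken 24 h after compound addition. Values derive from bidirectional fits against DMSO negative controls.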

Assay [4] is described as follows: BSK_SAg_Proliferation: Cell Proliferation Assessment in the BioMAP Diversity Plus: SAg Assay (AID 2283095).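 Further: relative cell number as total protein by SRB absorbance in sub-confluent culture.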 The conditions noted are these: primary human HUVEC with PBMC. The method, boiled down:
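Cells (endothelium plus PBMC, human primary) were dosed with chemical, cultured 96 h, fixed in 10% TCA and stained with 0.1% SRB. Absorbance at 560 nm gave relative protein, fitted bidirectionally relative to DMSO.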

A short description of assay [5]: BSK_SAg_SRB: Viability Assessment in the BioMAP Diversity Plus: SAg Assay (AID 2283096).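 Further: cells read one day after compound addition; hits may be either gain or loss of signal compared with DMSO.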 To be noted: primary human HUVEC with PBMC. The method in brief: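 Endothelial/PBMC primary human co-culture; compound 24 h; fix 10% TCA, stain 0.1% SRB, A560; protein content as cytotoxicity proxy; bidirectional curve fit, DMSO = baseline.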
The target of assay [6] is human CYP2A6, CYP2A6 (gene 1548) (UniProt P11509). Nature of the assay: NVS_ADME_hCYP2A6: NovaScreen (NVS) CYP450-related Enzyme Activity (ADME) Assay for human CYP2A6 (AID 2283099; active means hit-call score of the fitted dose curve at least 0.9, where 1 is the maximum). The method in brief: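 Compounds screened at 10 uM (duplicate) and, if active, titrated to a 20 uM top concentration against insect-cell-expressed CYP2A6. Loss of fluorescent product signal after 0.5 h, relative to acetonitrile baseline, indicates inhibition.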
human CYP2A6, CYP2A6 (gene 1548), sequence (P11509 whole entry, looked up): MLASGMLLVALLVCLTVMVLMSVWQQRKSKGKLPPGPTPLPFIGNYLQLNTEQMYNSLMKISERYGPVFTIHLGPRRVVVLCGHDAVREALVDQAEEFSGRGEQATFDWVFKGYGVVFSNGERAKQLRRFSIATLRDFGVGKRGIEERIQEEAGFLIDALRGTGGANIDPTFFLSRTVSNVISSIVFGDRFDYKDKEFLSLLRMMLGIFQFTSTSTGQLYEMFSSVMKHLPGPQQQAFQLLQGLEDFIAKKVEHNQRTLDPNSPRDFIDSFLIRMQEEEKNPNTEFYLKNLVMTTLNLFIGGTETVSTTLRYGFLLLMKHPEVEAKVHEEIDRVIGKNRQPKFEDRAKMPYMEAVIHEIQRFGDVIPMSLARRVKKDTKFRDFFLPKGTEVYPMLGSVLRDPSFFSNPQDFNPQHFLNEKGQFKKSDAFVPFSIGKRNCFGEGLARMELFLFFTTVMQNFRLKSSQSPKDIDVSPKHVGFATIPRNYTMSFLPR

Assay [7] has as its target human CYP19A1, CYP19A1 (gene 1588) (UniProt P11511). Nature of the assay: NVS_ADME_hCYP19A1: NovaScreen (NVS) CYP450-related Enzyme Activity (ADME) Assay for human CYP19A1 (AID 2283098; active means hit-call score of the fitted dose curve at least 0.9, where 1 is the maximum;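 further: potency for inhibitors seen as loss of fluorescent enzyme signal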). The method in brief:
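Cell-free enzyme assay with recombinant protein and a specific fluorogenic substrate, read by fluorescence intensity 0.5 h after dosing. Primary screen ran in duplicate at 10 uM; actives were retested in concentration series. Loss of signal versus acetonitrile baseline.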

The target of assay [8] is human Caspase 4 (CASP4), CASP4 (gene 837) (UniProt P49662). Nature of the assay: NVS_ENZ_hCASP4: NovaScreen (NVS) Enzymatic Assay for human Caspase 4 (CASP4) (AID 2283143; active means hit-call score of the fitted dose curve at least 0.9, where 1 is the maximum). The method, boiled down:
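The cell-free assay used E. coli-expressed enzyme with a fluorogenic substrate, read 2 h after dosing. Signal loss was scored versus DMSO. Screening was in duplicate at 25 uM, then singleton concentration-response up to 50 uM.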

Assay [9] has as its target human AKT serine/threonine Kinase 1 (AKT1), AKT1 (gene 207) (UniProt P31749). Nature of the assay: NVS_ENZ_hAKT1: NovaScreen (NVS) Enzymatic Assay for human AKT serine/threonine Kinase 1 (AKT1) (AID 2283138; active means hit-call score of the fitted dose curve at least 0.9, where 1 is the maximum). The method in brief:
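Recombinant AKT1, specific substrate, cell-free; 1 h; fluorescence intensity/electrophoretic mobility shift. Duplicate single-point 25 uM, then singleton CRC max 50 uM. DMSO = negative control/baseline; signal loss = inhibition.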

For assay [10], the target named is human AKT serine/threonine Kinase 2 (AKT2), AKT2 (gene 208) (UniProt P31751). Nature of the assay: NVS_ENZ_hAKT2: NovaScreen (NVS) Enzymatic Assay for human AKT serine/threonine Kinase 2 (AKT2) (AID 2283141; active means hit-call score of the fitted dose curve at least 0.9, where 1 is the maximum). The method in brief: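 Cell-free fluorescence/electrophoretic mobility shift readout of recombinant human AKT2 activity, 1 h after chemical dosing. Duplicate primary screen at 25 uM, then singleton concentration-response up to 50 uM; loss of signal versus DMSO baseline.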
human AKT serine/threonine Kinase 2 (AKT2), AKT2 (gene 208), sequence (P31751 whole entry, looked up): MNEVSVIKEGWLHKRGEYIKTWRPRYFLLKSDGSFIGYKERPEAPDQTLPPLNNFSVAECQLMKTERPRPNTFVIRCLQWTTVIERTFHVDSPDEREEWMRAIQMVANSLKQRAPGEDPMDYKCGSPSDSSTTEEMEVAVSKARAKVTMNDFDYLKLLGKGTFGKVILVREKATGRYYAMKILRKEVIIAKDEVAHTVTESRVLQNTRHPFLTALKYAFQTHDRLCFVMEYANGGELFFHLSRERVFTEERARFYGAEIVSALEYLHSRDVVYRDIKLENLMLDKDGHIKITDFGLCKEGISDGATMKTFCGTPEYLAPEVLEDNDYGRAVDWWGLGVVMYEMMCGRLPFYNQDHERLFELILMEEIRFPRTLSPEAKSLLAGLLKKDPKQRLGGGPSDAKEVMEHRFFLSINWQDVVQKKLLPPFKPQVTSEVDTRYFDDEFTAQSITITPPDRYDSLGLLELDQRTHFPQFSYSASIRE

Where “and” joins values, the source holds several entries; their conditions need not be identical. Identical values can stand only once. Inconclusive results are not listed. The source holds several records for some structures; these can differ, active in one and inactive in another. Calls of active or inactive are those of the source. How the source made its calls, unless noted: active means hit-call score of the fitted dose curve at least 0.9, where 1 is the maximum; inactive means score below 0.9.

human Caspase 4 (CASP4), CASP4 (gene 837), sequence (P49662 whole entry, looked up): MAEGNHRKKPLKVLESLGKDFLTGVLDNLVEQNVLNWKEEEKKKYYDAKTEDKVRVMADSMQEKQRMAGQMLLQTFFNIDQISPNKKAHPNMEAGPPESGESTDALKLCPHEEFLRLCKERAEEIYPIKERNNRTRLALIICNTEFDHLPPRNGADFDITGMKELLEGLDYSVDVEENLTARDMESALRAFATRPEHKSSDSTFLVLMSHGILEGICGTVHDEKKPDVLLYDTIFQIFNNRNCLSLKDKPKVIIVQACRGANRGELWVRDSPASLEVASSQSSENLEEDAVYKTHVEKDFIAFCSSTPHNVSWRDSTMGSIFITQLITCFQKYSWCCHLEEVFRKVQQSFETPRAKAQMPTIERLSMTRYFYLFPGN
human AKT serine/threonine Kinase 1 (AKT1), AKT1 (gene 207), sequence (P31749 whole entry, looked up): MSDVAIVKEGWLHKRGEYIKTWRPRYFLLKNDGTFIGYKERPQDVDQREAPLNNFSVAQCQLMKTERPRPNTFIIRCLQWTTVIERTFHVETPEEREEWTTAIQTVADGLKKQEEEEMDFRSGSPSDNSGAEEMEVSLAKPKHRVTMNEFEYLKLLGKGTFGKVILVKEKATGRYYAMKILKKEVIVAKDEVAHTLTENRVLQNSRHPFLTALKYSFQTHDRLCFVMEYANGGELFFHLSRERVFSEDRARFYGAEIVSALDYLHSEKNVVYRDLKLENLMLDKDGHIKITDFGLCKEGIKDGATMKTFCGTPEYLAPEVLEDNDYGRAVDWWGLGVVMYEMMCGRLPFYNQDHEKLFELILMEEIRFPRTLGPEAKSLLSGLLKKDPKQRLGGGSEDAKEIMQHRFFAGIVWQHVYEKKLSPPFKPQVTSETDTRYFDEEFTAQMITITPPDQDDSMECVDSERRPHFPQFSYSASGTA
human CYP19A1, CYP19A1 (gene 1588), sequence (P11511 whole entry, looked up): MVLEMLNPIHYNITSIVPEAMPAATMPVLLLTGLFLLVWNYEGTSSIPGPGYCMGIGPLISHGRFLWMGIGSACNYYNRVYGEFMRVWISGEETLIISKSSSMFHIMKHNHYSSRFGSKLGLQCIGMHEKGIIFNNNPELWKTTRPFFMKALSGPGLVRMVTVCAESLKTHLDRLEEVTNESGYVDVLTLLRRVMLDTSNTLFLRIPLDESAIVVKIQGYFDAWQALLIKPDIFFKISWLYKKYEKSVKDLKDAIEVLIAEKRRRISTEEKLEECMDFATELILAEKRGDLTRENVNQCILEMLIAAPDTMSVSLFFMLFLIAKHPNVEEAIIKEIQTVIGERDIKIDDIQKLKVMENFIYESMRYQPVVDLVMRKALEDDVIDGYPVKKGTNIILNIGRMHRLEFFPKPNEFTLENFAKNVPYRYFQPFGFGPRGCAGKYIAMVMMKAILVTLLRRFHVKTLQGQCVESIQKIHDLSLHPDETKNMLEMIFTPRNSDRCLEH

A word on the AC50: it is the concentration at which the activity in the assay is half-maximal. Take `CC/C(=C\C(=N/O)C(N)=O)C(C)[N+](=O)[O-]` (stereo unspecified): the outcome in assay [1], in assay [2], in assay [3] and in assay [5] was inactive. For the same compound, the AC50 in assay [4] is 20 µM (active).
Consider `O=C1CCCCCN1`, for which the result in assay [1], in assay [2], in assay [3], in assay [4] and in assay [5] was inactive.
With `Cn1c(=O)c2c(ncn2C)n(C)c1=O`, the result in assay [1], in assay [2], in assay [3], in [4] and in assay [5] was inactive.
Turning to `CC(=O)c1ccc2c(c1)[C@H](NC(=O)c1ccc(F)cc1)[C@@H](O)C(C)(C)O2`, the outcome in assay [1], in assay [2], in assay [3] and in [5] was inactive. Further, the AC50 in [4] was 4.31 µM (active).
Take `CC(C)CCO`: the result in [1], in assay [2], in assay [3], in [4] and in assay [5] was inactive.
On to `C=CCCCCCCCCC(=O)O`, for which the outcome in [1], in assay [2], in assay [3], in [4] and in assay [5] was inactive.
For `C1=CCCC=CCCC=CCC1`, the outcome in [1], in assay [2], in assay [3], in [4] and in assay [5] was inactive.
Take `CC1=CC(=O)CC(C)(C)C1`: the outcome in [1], in [2], in [3], in assay [4], in assay [5] and in assay [6] was inactive.
`Nc1cccc(N)c1`: the result in assay [1], in [2], in assay [3], in assay [4] and in assay [5] was inactive.
In the case of `CN(C)c1ccc(N=NS(=O)(=O)O)cc1`, the result in assay [1], in assay [2], in [3], in [5] and in [8] was inactive. Moreover, the AC50 in [4] was 19 µM (active); in [7], 12 µM (active).
`COC(=O)CC(=O)OC`: the result in [1], in assay [2], in assay [3], in assay [4] and in assay [5] was inactive.
Take `COC(=O)c1ccccc1O`: the outcome in [1], in assay [2], in [3], in assay [4] and in assay [5] was inactive.
Consider `CC[C@H]1OC(=O)[C@H](C)[C@@H](O[C@H]2C[C@@](C)(OC)[C@@H](O)[C@H](C)O2)[C@H](C)[C@@H](O[C@@H]2O[C@H](C)C[C@H](N(C)C)[C@H]2O)[C@](C)(O)C[C@@H](C)C(=O)[C@H](C)[C@@H](O)[C@]1(C)O`, for which the result in assay [1], in assay [2], in [3], in assay [4] and in [5] was inactive.
As for `Cn1cnc([N+](=O)[O-])c1Sc1ncnc2nc[nH]c12`, the result in assay [1], in assay [2], in assay [5], in [9] and in [10] was inactive. Besides, the AC50 in [2] was 13.7 µM (active); in [3], 12.9 µM (active) and 12.6 µM (active) and 9.23 µM (active); in [4], 17.3 µM (active) and 7.53 µM (active) and 7.26 µM (active).
With `C=CC(=C)CCC=C(C)C`, the result in [1], in assay [2], in assay [3], in assay [4] and in assay [5] was inactive.
In the case of `CC[C@H]1CC[C@H](NCc2cc3c(cc2OC)[C@H]2C[C@H]2C(=O)N3C)[C@H](c2ccccc2)N1`, the result in assay [1], in assay [2], in assay [3], in [4] and in assay [5] was inactive.
Turning to `C1N2CN3CN1CN(C2)C3`, the outcome in assay [1], in [2], in assay [3], in assay [4] and in [5] was inactive.
Turning to `CC1(C)C(=O)N(Br)C(=O)N1Br`, the result in [1], in [2], in assay [3], in assay [4] and in [5] was inactive.
As for `COCCOc1cc2cc(C(=O)NC3CCN(C(C)C)CC3)n(CC(=O)Nc3ccc(Cl)cn3)c2cn1`, the result in assay [1], in assay [2], in assay [3], in [4] and in [5] was inactive.
`CC(=O)OC[C@H]1O[C@@](COC(C)=O)(O[C@H]2O[C@H](COC(C)=O)[C@@H](OC(C)=O)[C@H](OC(C)=O)[C@H]2OC(C)=O)[C@@H](OC(C)=O)[C@@H]1OC(C)=O`: the outcome in assay [1], in assay [2], in [3], in assay [4] and in assay [5] was inactive.
With `CCC(C)(C)C(=O)O[C@H]1C[C@@H](C)C=C2C=C[C@H](C)[C@H](CC[C@@H]3C[C@@H](O)CC(=O)O3)[C@H]21`, the result in assay [1] was inactive. Besides, the AC50 in assay [2] is 25.1 µM (active); in assay [3], 0.149 µM (active); in assay [4], 6.31 µM (active); in assay [5] it was 1.32 µM (active).
For `CCCCCCCCCCCCCCCO`, in that order: “inactive”, 30.7 µM (active), 28.6 µM (active), 29.5 µM (active) and 34.6 µM (active).
On to `CCn1nc(Cc2ccccc2)cc1C1CCN(C[C@H]2C[C@H](N(C)[C@@H](C(=O)O)C(C)C)C[C@@H]2c2cccc(F)c2)CC1`, for which the outcome in assay [1], in assay [2], in assay [3], in assay [4] and in [5] was inactive.
For the compound `Clc1nc(Cl)c(Cl)c(Cl)c1Cl`, the half-maximal activity concentration (AC50) in assay [1] is 31.2 µM (active); in [3], 14.4 µM (active); in assay [4], 23.3 µM (active). The result in [2] and in [5] was inactive.
Turning to `C[C@](N)(Cc1ccc(O)c(O)c1)C(=O)O`, the outcome in [1], in [3] and in assay [5] was inactive. The AC50 in assay [2] was 10.8 µM (active); in assay [4], 23.9 µM (active).

The values are drawn from PubChem BioAssay (EPA / NIEHS).
